Structures are written as SMILES. Results filed as inconclusive are left out. Values without a mark were called inactive. Calls of active or inactive are those of the source. Calls come from the whole dose curve; as a rule, active = well fitted curve in the direction sought with a large enough effect; inconclusive = small, poorly fitted or top-dose-only effect, or another doubt; inactive = no such curve, though single readings can be large; an effect the other way counts as inactive or inconclusive.

The test system of one assay is CRL-7250. Description: Cytotoxic Profiling of Annotated Libraries Using Quantitative High-Throughput Screening (AID 1296008). For max response: % is set by controls: 0 for no effect and ±100 for the full control effect. Note: nearly all actives have a fitted effect of over 60% in size. Note: potency is the fitted concentration of half-maximal effect. To be noted: Five cell lines viability, CellTiter-Glo ATP luminescence, 48-72 h; max response: hits give low values. In a few lines:
(§1)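 Compounds were pin-transferred onto cells and incubated 48 or 72 hr at 37 degree Celsius, 95% humidity. CellTiter-Glo was added, plates sat 10 min at room temperature, then ATP-coupled luminescence was imaged as the viability read-out.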
A general note: In ATP-based viability assays light output follows the ATP content of the culture.

Assay [1] has as its system HaCat. The assay is described as above. To be noted: Five cell lines viability, CellTiter-Glo ATP luminescence, 48-72 h; max response: hits give low values. In outline:
as §1

The subject of another assay is KB-3-1. The assay is described as above. To be noted: Five cell lines viability, CellTiter-Glo ATP luminescence, 48-72 h; max response: hits give low values. In outline:
as §1

The test system of a further assay is NIH3T3. The assay is described as above. To be noted: Five cell lines viability, CellTiter-Glo ATP luminescence, 48-72 h; max response: hits give low values. In a few lines: as §1
The test system of another assay is CAOV3. Briefly: Primary qHTS to identify gynecologic anti-cancer compounds using libraries of approved drugs and bioactive compounds (AID 1345084). Note: nearly all actives have a fitted effect of over 55% in size. Note: potency is the fitted concentration of half-maximal effect. To be noted: Gynecologic cancer cell panel viability, ATPlite luminescence, 48 h; series mostly up to 57.5 µM. In outline: (§2)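 Cells, 1,000 per well, were allowed to settle for 16 h at 37 C before compound addition. Five concentrations were tested for 48 h, and viability was read by ATPlite luminescence after 15 min at room temperature.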

Another assay concerns CASKI. Described as above. To be noted: Gynecologic cancer cell panel viability, ATPlite luminescence, 48 h; series mostly up to 57.5 µM. In a few lines: as §2
Another assay relates to Es-2. The assay is described as above. To be noted: Gynecologic cancer cell panel viability, ATPlite luminescence, 48 h; series mostly up to 57.5 µM. In outline:
as §2

Another assay concerns HeLa. The description is as above. To be noted: Gynecologic cancer cell panel viability, ATPlite luminescence, 48 h; series mostly up to 57.5 µM. In outline: as §2
In the next assay the test system is Hek293T. The assay is described as above. To be noted: Gynecologic cancer cell panel viability, ATPlite luminescence, 48 h, control line for the selectivity index; series mostly up to 57.5 µM. In outline:
as §2

The next assay relates to JEG-3. Described as above. To be noted: Gynecologic cancer cell panel viability, ATPlite luminescence, 48 h; series mostly up to 57.5 µM. In a few lines:
as §2

A further assay relates to PA-1. Described as above. To be noted: Gynecologic cancer cell panel viability, ATPlite luminescence, 48 h; series mostly up to 57.5 µM. In a few lines:
as §2

The subject of a further assay is C33A. The description is as above. To be noted: Gynecologic cancer cell panel viability, ATPlite luminescence, 48 h; series mostly up to 57.5 µM. In a few lines: as §2
The subject of the next assay is OV90. The description is as above. To be noted: Gynecologic cancer cell panel viability, ATPlite luminescence, 48 h; series mostly up to 57.5 µM. In outline:
as §2

The test system of assay [2] is HACAT. Description: qHTS assay to identify novel small-molecules to repurpose for Merkel cell carcinoma treatment (AID 1296009). Note: nearly all actives have a fitted effect of over 60% in size. To be noted: MCC and control cell lines, CellTiter-Glo viability, 72 h; at 44.8 µM (top of the series) unless noted. In a few lines:
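Luminescence from CellTiter-Glo, read 10 min after addition at room temperature, reported viability following a 72 hr, 37 degree celsius treatment with NPC or MIPE compounds in titration; values normalized to plate controls.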
For orientation: In qHTS, concentration-response curves come from the screen itself.

Take `C/C=C(\C)C(=O)OC1C(C)C2(O)C(C=C(CO)CC3(O)C(=O)C(C)=CC32)C2C(C)(C)C12OC(C)=O` (configuration not stated): the max response is -19.7% in the assay on CRL-7250, -5.6% in the assay on HaCat [1], 3.13% in the assay on KB-3-1 and -6.06% in the assay with NIH3T3. The Potency entry in the assay with CAOV3, in the assay on CASKI, in the assay with HeLa, with Hek293T, with JEG-3 and in the assay with PA-1 was “inactive” throughout. Also, in the assay on Es-2, the Potency is 0.224 µM (active).
For the compound `CNS(=O)(=O)c1ccccc1Nc1nc(Nc2ccc(N3CCN(C)CC3)cc2OC)ncc1Br`, the Potency is 1.64 µM (active) in the assay on CRL-7250; 3.26 µM (active) with HaCat [1]; 4.61 µM (active) in the assay on KB-3-1; 1.46 µM (active) with NIH3T3; 7.94 µM (active) in the assay on CASKI; 14.1 µM (active) in the assay on Hek293T. Also, in the assay with PA-1, the Potency was 2 µM (active).
Turning to `COc1cc2c(c(OC)c1CC=C(C)C)C[C@H](c1ccc(O)c(CC=C(C)C)c1O)CO2`, the max response with CRL-7250 was 2.21%; with HaCat [1], -6.86%; with KB-3-1, -4.62%; in the assay with NIH3T3 it was -5.48%. Besides, the Potency result in the assay on C33A, in the assay with CASKI, in the assay with Es-2, with HeLa, in the assay with Hek293T and in the assay with JEG-3 was “inactive” in each case. For the same compound, the Potency result in the assay on OV90 and in the assay on PA-1 was “inactive” throughout.
Turning to `CC(C)(Cc1ccccc1)NCC(O)c1ccc(O)c(NS(C)(=O)=O)c1` (configuration not stated), the max response is 0.0508% with CRL-7250, 2.45% in the assay on HaCat [1], -4.4% with KB-3-1 and 0.817% in the assay with NIH3T3. Also, the Potency result in the assay with C33A, in the assay with CASKI, in the assay on Es-2, in the assay on HeLa, in the assay on Hek293T and in the assay on JEG-3 was “inactive” in each case. Also, the Potency result in the assay with OV90 and in the assay on PA-1 was “inactive” each time.
Take `O=C(NCCCNC(=O)c1ccc[nH]c1=O)c1cc(-c2ccccc2)on1`: the max response is -21.2% in the assay with CRL-7250, -1.65% with HaCat [1], -25.1% in the assay with KB-3-1 and 2.72% in the assay on NIH3T3. The Potency entry with C33A and in the assay with CASKI was “inactive” in each case. The Potency in the assay on PA-1 is 8.91 µM (active).
On to `O=C(NC[C@H](O)CN1CCc2ccccc2C1)c1ccnc(NC2CCC2)c1`, for which the max response was -5.29% in the assay with CRL-7250, -27.8% in the assay with HaCat [1], -4.24% with KB-3-1 and -20.6% in the assay with NIH3T3. Further, the Potency entry in the assay with C33A, with CASKI, with Es-2, in the assay with HeLa, in the assay on Hek293T and in the assay on JEG-3 was “inactive” each time. Besides, in the assay with PA-1, the Potency result is “inactive”.
On to `CC1(C)CC[C@]2(C(=O)O)CC[C@]3(C)C(=CCC4[C@@]5(C)C[C@@H](O)[C@H](O)C(CO)(CO)C5CC[C@]43C)C2[C@@H]1O` (some centres not stated), for which the results for the Potency in the assay on CRL-7250 and with KB-3-1 were 7.96 µM (active) and 10 µM (active), respectively. Further, the max response in the assay with HaCat [1] is -58.7%; with NIH3T3, -1.94%. For the same compound, the Potency entry in the assay on CAOV3, in the assay with CASKI and in the assay on OV90 was “inactive” throughout.
`COc1cc2c(cc1O)C1(Cc3ccc4c(c3C1O)OCO4)[N+](C)([O-])CC2` (configuration not stated): the call with CRL-7250 and in the assay with KB-3-1 was inactive. In addition, the max response is -20.1% with HaCat [1] and -2.31% with NIH3T3. Moreover, the Potency result in the assay with C33A, with CASKI, in the assay with Es-2, in the assay with HeLa, with Hek293T and with JEG-3 was “inactive” each time. The Potency entry with OV90 and in the assay with PA-1 was “inactive” each time.
In the case of `C=CC(C)(O)CC[C@@H]1[C@@]2(C)CCCC(C)(C)C2CC[C@@]1(C)O` (some centres not stated), the max response with CRL-7250 is -17.3%; in the assay with HaCat [1], -28.7%; with KB-3-1 it was -9.76%; in the assay on NIH3T3, -17%. The Potency result in the assay on C33A, in the assay on CASKI, in the assay on Es-2, with HeLa, in the assay on Hek293T and in the assay with JEG-3 was “inactive” in each case. Further, the Potency result with OV90 and in the assay on PA-1 was “inactive” in each case.
In the case of `CCOc1nc(NC(=O)Cc2cc(OC)ccc2OC)cc(N)c1C#N`, the max response in the assay on CRL-7250 was -9.74%; in the assay on KB-3-1, 7.15%. In addition, the compound was classed as inactive in the assay on HaCat [1] and in the assay on HACAT [2]. For the same compound, the Potency entry in the assay with C33A, in the assay with CAOV3, with CASKI, in the assay with Es-2, in the assay with HeLa and with Hek293T was “inactive” throughout. In addition, the Potency entry with JEG-3, with OV90 and in the assay with PA-1 was “inactive” throughout.
Consider `C/C=C(\C)C(=O)OC1C(C)C2(O)C(C=C(CO)CC3(O)C(=O)C(C)=CC32)C2C(C)(C)C12OC(=O)C(C)C` (configuration not stated), for which the max response in the assay with CRL-7250 was -36%; in the assay with HaCat [1], -1.92%; in the assay on KB-3-1 it was -0.0958%; with NIH3T3 it was 1.03%. For the same compound, the Potency result with CAOV3, with CASKI, in the assay on Es-2, in the assay with HeLa, in the assay with Hek293T and in the assay with OV90 was “inactive” throughout. Further, the Potency result in the assay on PA-1 was “inactive”.
With `C/C(=C\Cc1c(O)c(Cl)c(C)c(C=O)c1O)CC/C=C(\C)[C@H]1CC(=O)C(C)(C)O1`, the max response was -27.3% in the assay with CRL-7250, -8.07% in the assay on HaCat [1], -27.9% with KB-3-1 and -17.5% in the assay on NIH3T3. Further, the Potency entry in the assay on C33A, in the assay on CAOV3, in the assay with CASKI, in the assay on Hek293T and with OV90 was “inactive” in each case.
With `CC1=CC2/C=C(\C)CCC(O)C(=O)C(O)CC(=O)C23C(=O)NC(CC(C)C)C3C1C` (configuration not stated), in the assay with CRL-7250, the compound was called inactive. Moreover, the max response with HaCat [1] is -78.4%; with KB-3-1, 2.51%; in the assay with NIH3T3, -27%. Further, the Potency result with CASKI, in the assay with Es-2, with HeLa, in the assay on Hek293T, with JEG-3 and with OV90 was “inactive” in each case. Further, the Potency result with PA-1 is “inactive”.
Take `CCn1nc(C2CCN(C(=O)CCO)CC2)nc1-c1cnc(N)c(-c2nnc(C(C)(C)C)o2)n1`: the max response in the assay with CRL-7250 is -9.09%; with KB-3-1, 9.1%. The Potency was 3.66 µM (active) in the assay on HaCat [1] and 8.2 µM (active) in the assay with NIH3T3. In addition, the Potency result with C33A, in the assay on Es-2, in the assay with HeLa, in the assay on Hek293T, in the assay on JEG-3 and in the assay on OV90 was “inactive” in each case.
As for `CCN(CC)CCCCCCNc1cc(OC)cc2c(C)ccnc12`, the max response was -13.4% with CRL-7250 and -5.11% in the assay on KB-3-1. In addition, the result with HaCat [1] and with HACAT [2] was inactive. Moreover, the Potency result with C33A, in the assay on CAOV3, in the assay with CASKI, in the assay on Es-2, with HeLa and in the assay on Hek293T was “inactive” throughout.
Turning to `O=C(NCc1ccccc1-c1ccccc1C(=O)NCCc1ccccn1)OCc1ccccc1`, the max response in the assay on CRL-7250 was 2.09%; in the assay on HaCat [1], -7.21%; in the assay with KB-3-1 it was 8.57%; in the assay with NIH3T3, 0.337%. The Potency entry with C33A, with CASKI, in the assay with Es-2, in the assay with HeLa, in the assay with Hek293T and with JEG-3 was “inactive” each time. Further, the Potency result with OV90 and with PA-1 was “inactive” each time.

Values taken from PubChem BioAssay (NCATS).
